About 64,000 (15%) of roughly 420,000 compounds were called active. Another 27% or so got no clear call; they are omitted. The call rests on the fitted dose curve; in most records, active means well fitted inhibition curve with a large enough effect; inconclusive means small, poorly fitted or top-dose-only effect; inactive means flat fitted curve, though single readings scatter. Only a sample is shown.

Consider 52 molecules from PubChem BioAssay AID686978 (National Center for Advancing Translational Sciences (NCATS), 2013).
On the % scale 0 is the no-effect control and ±100 the full control effect; potency means the concentration at half of the fitted maximal effect.

This experiment is described as follows: qHTS for Inhibitors of human tyrosyl-DNA phosphodiesterase 1 (TDP1): qHTS in cells in absence of CPT. Further: nearly all actives have a fitted effect of over 55% in size. The settings on record: DT40 Tdp1-/- hTDP1 cells, no CPT, ATP luminescence, 48 h; activity change, negative = growth inhibition: at 46.2 µM (top of the series). The method, boiled down:
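Seeded 400 DT40-hTDP1 cells/well (vehicle DMSO, no 20 nM CPT); pinned compounds; ≥48 hr at 37 °C; CellTiter-Glo luminescence as viability measure.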
On to `Cc1ccc(NC(=O)CN(C)C(=O)c2ccc(Cl)c(S(=O)(=O)NCc3ccco3)c2)cc1`, for which the “activity change, negative = growth inhibition” value was 11.9% (inactive).
As for `CCOC(=O)c1ccc2[nH]c3c(c2c1)CCCC3NC=O` (configuration not stated), the “activity change, negative = growth inhibition” value was -16.5% (inactive).
Same read-out and setting: in the case of `O=C(Cn1cnc2cc([N+](=O)[O-])ccc2c1=O)NC(=O)NCc1ccccc1` it was 0.964% (inactive).
`CCCCNC(=O)CSc1nc2cc3c(cc2c(=O)n1CCCCCC(=O)NCc1ccc2c(c1)OCO2)OCO3`: the “activity change, negative = growth inhibition” value is -7% (inactive).
On to `Cc1ccc(Nc2nc(CSc3nnnn3-c3ccccc3)cc(=O)[nH]2)cc1`, for which the Potency was 18.4 µM (active).
As to `COc1ccc(NS(=O)(=O)c2ccc(NC(=S)NC(=O)CC(C)C)cc2)cc1`, the Potency is 18.4 µM (active).
With `COc1ccc(NC(=O)CCCN2C(=O)CCn3nc(-c4cn(C)c5ccccc45)cc32)cc1OC`, the Potency was 23.1 µM (active).
In the case of `CCN(CC)S(=O)(=O)c1ccc(N2CCOCC2)c(NC(=O)C2COc3ccccc3O2)c1` (configuration not stated), the Potency was 16.4 µM (active).
`O=C(CN(C(=O)c1csnn1)c1cccc(F)c1)NCc1ccc(F)cc1`: the “activity change, negative = growth inhibition” value was -2.72% (inactive).
The same measure, in the same setting: in the case of `CCn1c(CSc2nc(C)cc(C)n2)nnc1SCC(N)=O` it was 7.59% (inactive).
With `O=C1[C@H]2[C@@H](c3ccc(F)cc3)N3C(=O)N(c4ccc(C(F)(F)F)cc4)C(=O)[C@@]3(Cc3ccccc3)[C@H]2C(=O)N1C1CCCCC1`, the Potency is 11.6 µM (active).
With `CC/S(CC1CC1(Cl)Cl)=N\S(=O)(=O)c1ccc(C)cc1` (configuration not stated), the “activity change, negative = growth inhibition” value is -13.4% (inactive).
On the same count and under the same terms, in the case of `c1ccc2c(c1)OCC(c1nn3cnnc3s1)O2` (configuration not stated) it was 9.7% (inactive).
Same read-out and setting: the figure for `COc1ccc(C(=O)CN(C(=O)c2ccc(Cl)cc2)N2C(=O)c3ccccc3C2=O)cc1` is -5.29% (inactive).
For `COC(=O)C1=C[C@@H](C(=O)OC)[C@@H]2C3=C(C(=O)[C@]2(C)NC(=O)c2ccccc2)[C@H](C)n2c(=O)n(C)c(=O)n2[C@@H]3C1`, the “activity change, negative = growth inhibition” value was 9.24% (inactive).
Regarding `COc1ccc(S(=O)(=O)N2CCC(C(=O)N3CCc4ccccc4C3)CC2)cc1OC`, the Potency is 29.1 µM (active).
As for `Cc1ccnc(N2CCC(C(=O)NC3CCCCCC3)CC2)n1`, the “activity change, negative = growth inhibition” value was -5.99% (inactive).
Still for that read-out and setting: the figure for `Oc1ccc(-c2cccc(-c3ccc(O)cc3)c2)cc1` is 6.67% (inactive).
For the molecule `Cc1ccc2c(cnn2C(=O)CCC(=O)NC2CCCC2)c1`, the “activity change, negative = growth inhibition” value was -21.2% (inactive).
Same read-out and setting: the figure for `O=C(O)C1CCN(C(=O)c2cc(F)cc3c2OCOC3)CC1` is -1.32% (inactive); for `NC(=S)c1ccc(C(N)=S)o1` it is -1.35% (inactive); for `CCc1cccc(C)c1NC(=O)CSc1nnc(-c2ccco2)n1N` it is -2.14% (inactive).
On the same count and under the same terms, the figure for `O=C1CS(=O)CN1c1ccc(Oc2ccccc2)cc1` (configuration not stated) is -20.1% (inactive).
Still for that read-out and setting: in the case of `CCOc1ccc(NC(=O)c2ncoc2-c2ccco2)cc1` it was -37.2% (inactive).
In the case of `S=C(NCC1COc2ccccc2O1)Nc1ccc(Br)cc1` (configuration not stated), the Potency is 23.1 µM (active).
Turning to `CC1CCN(C(=O)/C(=C\c2ccccc2F)NC(=O)c2ccccc2)CC1`, the “activity change, negative = growth inhibition” value was -22.6% (inactive).
The same measure, in the same setting: in the case of `CSc1ccc(NC(=O)/C=C/C(=O)O)cc1` it was -18.4% (inactive).
Same read-out and setting: the figure for `CNC[C@H]1Oc2c(NC(=O)C3CCCCC3)cccc2C(=O)N([C@H](C)CO)C[C@@H]1C` is 1.63% (inactive).
As for `O=C(/C=C/[C@H]1O[C@@H](n2cnc3c(NC(=O)c4ccccc4)ncnc32)[C@H](O)[C@@H]1O)NCc1ccccc1`, the “activity change, negative = growth inhibition” value is -11.2% (inactive).
Still for that read-out and setting: the figure for `CCCc1cc(=O)oc2c(C)c(OCC(=O)Nc3ccccn3)ccc12` is -16% (inactive); for `C=CCn1c(SCc2ccc(C(=O)NCCO)cc2)nc2ccccc2c1=O` it is -14.1% (inactive).
Same read-out and setting: the figure for `CC(=O)Oc1ccc(C(C)=O)c2c1OCCO2` is -8.77% (inactive); for `O=C(CCCCCN1C(=O)c2cccc3cccc(c23)C1=O)NCc1ccco1` it is -20.4% (inactive).
On to `CCOC(=O)c1c(-n2cnnn2)sc(C)c1C`, for which the “activity change, negative = growth inhibition” value is -3.42% (inactive).
Still for that read-out and setting: in the case of `CCOc1ccc2[nH]c(=O)c(C(c3nnnn3CCOC)N3CCOCC3)cc2c1` (configuration not stated) it was 5.67% (inactive).
Same read-out and setting: in the case of `Cc1ccc(N(NC(=O)C(C)(C)O)C(=O)c2ccccc2)cc1C` it was -27% (inactive).
Take `COc1ccc(C(=O)Nc2cccc(NC(=O)c3ccc(OC)cc3OC)n2)c(OC)c1`: the Potency was 2.59 µM (active).
`COCCNC(=O)COc1ccc(C)c(C)c1`: the “activity change, negative = growth inhibition” value is -9.12% (inactive).
Same read-out and setting: the figure for `CCOC(=O)c1cccc(NC(=O)CCn2nnc3ccccc32)c1` is -14.5% (inactive).
Consider `CCOC(=O)CSc1nnc(CNC(=O)c2cccs2)n1-c1cc(OC)ccc1OC`, for which the “activity change, negative = growth inhibition” value is 0.211% (inactive).
Regarding `O=C(CCN1C(=O)c2ccncc2C1=O)Nc1ccc2c(c1)OCCO2`, the “activity change, negative = growth inhibition” value is -12.2% (inactive).
On the same count and under the same terms, in the case of `Cc1ccc(CS(=O)(=O)CCC(=O)NC2CC2)cc1` it was -0.142% (inactive).
As for `COc1ccc(CCNC(=O)Cn2c(=O)n(CC3CCCO3)c(=O)c3ccccc32)cc1OC` (configuration not stated), the “activity change, negative = growth inhibition” value was -21.2% (inactive).
On the same count and under the same terms, in the case of `CC(C)Cc1nnc(NC(=O)CCC(=O)Nc2ccc3cn[nH]c3c2)s1` it was 1.32% (inactive).
With `COc1ccc(Br)c2c1C(=O)CC2`, the “activity change, negative = growth inhibition” value was -9.71% (inactive).
The same measure, in the same setting: the figure for `COc1cccc(-n2c(Cc3cc(=O)[nH]c(=O)[nH]3)nnc2SCC(=O)Nc2ccccc2)c1` is 0.566% (inactive).
As for `COCCCN1C(=O)C(=O)/C(=C(/O)c2ccc3c(c2)CC(C)O3)C1c1cccnc1` (configuration not stated), the “activity change, negative = growth inhibition” value is -3.28% (inactive).
Take `COc1ccc(-c2noc(CSc3ccc(C)cc3)n2)cc1`: the “activity change, negative = growth inhibition” value is -33.9% (inactive).
Still for that read-out and setting: in the case of `CCOc1ccc(Cn2nnc(C(=O)Nc3ccc(OC)cc3OC)c2N)cc1` it was -1.55% (inactive); in that of `CN1C(=O)c2ccccc2C(C(=O)NCCCN2CCCC2)C1c1c[nH]c2ccccc12` (configuration not stated), -16.9% (inactive).
On to `COc1ccc(NS(=O)(=O)c2ccc(C)c(C(=O)N(C)Cc3ccc(OC)cc3OC)c2)cc1`, for which the Potency was 18.4 µM (active).
In the case of `COc1cc2cc(C(=O)N/N=C/c3cccc(OC)c3OC)[nH]c2cc1OC`, the Potency is 13 µM (active).
